BRCA1 expr up – qHTS Assay to Identify Small Molecule Activators of BRCA1 Expression. Potency, µM (top dose mostly 46.1 µM), actives largely listed as activators. AID 624202, 2012. MCF7-BRCA1-FFLuc reporter, luminescence, 48 h; response scale: scaled: vehicle 0%, 10 µM genistein 100%. 380,000 tested, 1.1% active; note: nearly all actives have a fitted effect of over 80% in size
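Reporter cells (MCF7, BRCA1 promoter-firefly luciferase) received library compounds across a concentration series for 48 h. End-point luminescence was measured and concentration-effect curves derived after normalization.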
GLP-1R agonist – qHTS of GLP-1 Receptor Agonists | Glucagon-like peptide 1 receptor (Homo sapiens), P43220 | 380,000 tested, 0.007% active | HEK293 GLP-1R CRE-luciferase, luminescence, 4-6 h; cells express a hypersensitive GLP-1R form | Potency, µM (highest dose often 45.6 µM), usual class: activators
Target sequence (P43220 whole entry, looked up): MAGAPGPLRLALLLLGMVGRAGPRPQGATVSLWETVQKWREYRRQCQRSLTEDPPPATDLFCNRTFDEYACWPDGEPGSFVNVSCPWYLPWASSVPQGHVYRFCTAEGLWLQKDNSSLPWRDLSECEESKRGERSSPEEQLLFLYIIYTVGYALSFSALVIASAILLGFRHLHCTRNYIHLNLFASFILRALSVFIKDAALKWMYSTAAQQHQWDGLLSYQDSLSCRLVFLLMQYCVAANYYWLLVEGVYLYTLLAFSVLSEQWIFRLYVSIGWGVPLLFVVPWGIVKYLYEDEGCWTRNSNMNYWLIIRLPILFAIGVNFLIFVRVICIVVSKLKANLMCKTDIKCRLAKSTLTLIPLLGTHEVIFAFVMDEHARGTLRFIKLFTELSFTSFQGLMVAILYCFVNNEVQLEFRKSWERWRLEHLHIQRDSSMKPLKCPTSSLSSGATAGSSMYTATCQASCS
GLP-1R inv ag – qHTS of GLP-1 Receptor Inverse Agonists (Inhibition Mode) | Glucagon-like peptide 1 receptor (Homo sapiens), P43220 | Potency, µM (doses to about 38.3 µM), most hits filed as inhibitors | 410,000 tested, 1.6% active | HEK293 GLP-1R CRE-luciferase, luminescence, 24 h; GLP-1R form is constitutively active; note: nearly all actives have a fitted effect of over 55% in size
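Readout was luciferase luminescence, measured 12 min after detection reagent at room temperature. Beforehand, GLP-1R reporter HEK293 cells had sat 12 h, then received compounds for 24 hr at 37 deg C.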
HEK293 tox – qHTS of GLP-1 Receptor Inverse Agonists: Cytotox Screen | HEK293 cAMP-luciferase reporter cells, luminescence, 24 h | Potency, µM (highest dose often 38.3 µM), actives largely listed as inhibitors | 410,000 tested, 0.13% active | AID 624418, 2012;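 note: loss of luciferase light is scored as toxicity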
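Here, cytotoxicity is scored as loss of luminescence. The MLSMR collection was tested on cells seeded in medium containing 10% Nu serum, with a 24 hr compound exposure preceded by 12 hours of culture.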
Each line names hits and unclear results; the compound was inactive in the other large screens. A selection: hits, their analogues and other compounds. The true share with any hit is near 2.6%. Calls come from the whole dose curve; as a rule, active = well fitted curve in the direction sought with a large enough effect; inconclusive = small, poorly fitted or top-dose-only effect, or another doubt; inactive = no such curve, though single readings can be large; an effect the other way counts as inactive or inconclusive.

CC(=O)/C=N/Nc1ccccc1	none
COc1cccc(C(=O)Nc2nc3c(s2)CN(C)CC3)c1	BRCA1 expr up 14.1µM
COc1cccc(CNC(=O)C2CCCN(S(=O)(=O)c3cn(C)cn3)C2)c1 (centres undefined)	none (no result: BRCA1 expr up, GLP-1R agonist)
CN1C(=S)N(c2cccnc2)C(=O)/C1=C\c1ccc(C(C)(C)C)cc1	GLP-1R inv ag 11µM
O=C(Nc1ccc(F)c(Cl)c1)N1CCCC1	none
COc1ccc(-c2coc3cc(O[C@@H]4O[C@H](CO)[C@@H](O)[C@H](O)[C@H]4O)ccc3c2=O)cc1	BRCA1 expr up 2.82µM
Cc1ccc(OCC(=O)N2CC3(C)CC2CC(C)(C)C3)cc1 (centres undefined)	GLP-1R inv ag 10µM
COc1ccc(C(=O)N/N=C/c2sc3ccccc3c2O)cc1	GLP-1R inv ag 1.58µM, HEK293 tox inconclusive
N/C(=N\N=C\c1ccc(Br)o1)c1nonc1N	BRCA1 expr up 10µM
CCOC(=O)c1cc(-c2ccccc2)n(CCCC(=O)Nc2ccccc2C)c1C	GLP-1R inv ag inconclusive (no result: BRCA1 expr up, GLP-1R agonist)
Cc1cc(C)cc(NC(=O)NCc2c(-c3ccccc3)noc2C)c1	none
COc1cc(NC(=O)N2CCC3(CC2)Nc2cc(F)ccc2-n2cccc23)cc(OC)c1OC	GLP-1R inv ag inconclusive (no result: BRCA1 expr up, GLP-1R agonist)
CCOC(=O)Nc1ccc2c(c1)ncn2C1CCCCC1	BRCA1 expr up 12.6µM, HEK293 tox inconclusive
O=C(O)CCCCCN=Cc1c(O)c2ccccc2oc1=O	none
O=c1c(-c2ccc(F)cc2)coc2cc(O)ccc12	BRCA1 expr up 11µM
COc1cccc(C(=O)NCC(C)(C)SCc2ccc(F)cc2)c1	GLP-1R inv ag 11µM
C=CCn1c2ccccc2c(=O)c2cc(C#Cc3ccccn3)ccc21	BRCA1 expr up 8.9µM
O=C(Nc1ccc(C(=O)O)cc1)/C(=C\C=C\c1ccccc1)NC(=O)c1ccccc1Br	BRCA1 expr up 10µM
CCCCCc1ccc(OCCCC[n+]2ccc(C)cc2)c(CCCCC)c1	GLP-1R inv ag inconclusive, HEK293 tox inconclusive
O=C(NC(=S)Nc1ccc2c(c1)OCCO2)c1cccc(Br)c1	BRCA1 expr up 4µM, GLP-1R inv ag inconclusive, HEK293 tox inconclusive
S=C1Nc2ccccc2CS1	GLP-1R inv ag inconclusive, HEK293 tox inconclusive
Fc1ccc(-n2ncc3c(NC4CCCCCC4)ncnc32)cc1	none (no result: BRCA1 expr up, GLP-1R agonist)
O=C(Nc1ccccc1)Nc1cccc2cccnc12	GLP-1R inv ag 10µM
O=C(N/N=C/c1ccc[nH]1)c1ccccc1OCc1ccc(F)cc1	none
Clc1ccc(/C=C/c2ccncc2)cc1Cl	none (no result: GLP-1R agonist, GLP-1R inv ag, HEK293 tox)
O=S(=O)(c1cccs1)N1CCN(CC(O)COc2cccc(Br)c2)CC1 (centres undefined)	GLP-1R inv ag 8.91µM
O=C(NCCc1ccc(Cl)cc1)c1ccc(Br)s1	BRCA1 expr up 3.55µM
CCN(CC)C(=O)C(=O)Nc1ccc(F)c(Cl)c1	BRCA1 expr up 8.9µM
O=C(Nc1ccccc1)Nc1cccc2ccccc12	GLP-1R inv ag inconclusive
Cc1ccc(N2C(=O)c3ccccc3NC2c2ccccc2O)cc1 (centres undefined)	BRCA1 expr up 1.58µM, GLP-1R inv ag inconclusive
N#CC(c1ccc(Cl)cc1)c1c(Cl)cc(-n2ncc(=O)[nH]c2=O)cc1Cl (centres undefined)	none (no result: BRCA1 expr up, GLP-1R inv ag, HEK293 tox)
O=C1CC(c2ccccc2)=C(c2ccccc2)C1c1ccccc1 (centres undefined)	GLP-1R inv ag 14µM
Cc1ccc(N2C(=O)N(CC(=O)Nc3ccc([N+](=O)[O-])cc3)C(=O)C2C)cc1 (centres undefined)	GLP-1R inv ag 11.2µM
O=C(c1cc(COc2cccc(C(F)(F)F)c2)on1)N1CCCC1	BRCA1 expr up inconclusive
C=CCn1c(-c2ccc(OC)cc2)nc2ccccc21	BRCA1 expr up 10µM, GLP-1R inv ag inconclusive
COc1ccc(COc2cc(-c3cccc(OC)c3)nc3ccc(NC(=O)c4cccnc4)cc23)cc1	GLP-1R inv ag 2.8µM
CCCCc1nn2c(=O)cc(COC(=O)C3CCCCC3)nc2s1	none (no result: GLP-1R agonist)
COc1ccc(C(=O)Nc2nc3ccc(OC)cc3s2)cc1	BRCA1 expr up 2.24µM, HEK293 tox inconclusive
O=C1c2ccccc2NC2(CCCCC2)N1c1ccc(O)cc1	BRCA1 expr up 11µM
COc1cccc(-c2csc(N3CCN(C(=S)Nc4ccccc4Cl)CC3)n2)c1	GLP-1R inv ag inconclusive
CCCNC(=O)C(Cc1ccccc1F)NC(=O)c1ccc(C#N)cc1 (centres undefined)	none
C=C(CC1([C@@H](NP(=O)(c2ccccc2)c2ccccc2)[C@H]2C[C@@H]2CCCC)CC1)c1ccccc1	GLP-1R inv ag 2.51µM
Cc1c(Br)c([N+](=O)[O-])nn1CC(=O)N1CCN(C23CC4CC(CC(C4)C2)C3)CC1	GLP-1R inv ag 10µM
CC(=NNC(=S)N1CCN(c2ccccn2)CC1)c1ccccn1	none
CCSc1nnc(Nc2ccc(C)cc2)s1	BRCA1 expr up 10µM
COCCN=C1Sc2nc3ccc(C)cc3cc2CN1Cc1cccs1	GLP-1R inv ag inconclusive
S=C(NN=C(c1ccccc1)c1ccccn1)N(Cc1ccccn1)Cc1ccccn1	HEK293 tox inconclusive
CC1(C)CC2CC(C)(CN2C(=O)NC(=O)c2ccccc2)C1 (centres undefined)	none
O=C(CCN1CCN(c2ccccc2)CC1)Nc1ccc(OCc2ccccc2)cc1	none
Cc1cc(C)n(CC(O)Cn2c3ccc(Br)cc3c3cc(Br)ccc32)c(=O)n1 (centres undefined)	GLP-1R inv ag 11.2µM
Cn1cccc1/C=N\NC(=O)C1COc2ccc(C(C)(C)C)cc2O1 (centres undefined)	GLP-1R inv ag 10µM
O=C(NCC1CCN(Cc2cccc(F)c2)CC1)c1cc2ccc3cccnc3c2[nH]1	GLP-1R inv ag inconclusive (no result: BRCA1 expr up, GLP-1R agonist)
COc1ccc(S(=O)(=O)Nc2ccccc2)cc1	none
CC(C)c1ccc(OCC(=O)N(Cc2cccs2)C2CCS(=O)(=O)C2)cc1 (centres undefined)	none (no result: BRCA1 expr up, GLP-1R agonist)
COc1cccc(C#Cc2c(C=O)n(C)c3ccccc23)c1	GLP-1R inv ag 10µM
CCCCCCCCCC[n+]1ccc(/C=C/c2ccc(N(C)C)cc2)c2ccccc21	none (no result: GLP-1R agonist, GLP-1R inv ag, HEK293 tox)
Clc1ccc(Nc2nc(NCc3ccco3)nc3nccnc23)cc1	none (no result: GLP-1R agonist, GLP-1R inv ag, HEK293 tox)
CC(C)CC1NC(=S)N(Cc2ccccc2)C1=O (centres undefined)	GLP-1R inv ag 2.8µM
CC(=O)c1ccc(NC(=O)c2ccc(-c3nc(CSc4ccccc4)c(C)o3)cc2)cc1	none (no result: BRCA1 expr up, GLP-1R agonist)
O=C1c2ccccc2C(O)(c2ccccc2)N1c1ccc([N+](=O)[O-])cc1Cl (centres undefined)	GLP-1R inv ag inconclusive
Cc1ccc(N=Cc2sc(O)c3ccccc23)c(C)c1	BRCA1 expr up 3.16µM
Oc1ccc(-c2nc3ccccc3nc2-c2ccccc2)cc1	GLP-1R inv ag 3.98µM
O=C(COc1ccccc1C(=O)Nc1cccc(F)c1)Nc1ccc(Br)cc1	none (no result: GLP-1R agonist, GLP-1R inv ag, HEK293 tox)
COc1ccc(-c2coc3cc(OC(C)=O)c(OC)cc3c2=O)cc1	BRCA1 expr up 10µM
COC(=O)c1ccc(NC(=S)NC2CCc3ccccc32)cc1 (centres undefined)	GLP-1R inv ag 10µM, HEK293 tox inconclusive
CCCN1C(=O)c2ccccc2NC1c1ccc(OC)c(COc2cccc(OC)c2)c1 (centres undefined)	none (no result: GLP-1R agonist, GLP-1R inv ag, HEK293 tox)
CN(C)c1ccc(/C=C/c2nc3ccccc3s2)cc1Cl	none (no result: GLP-1R agonist, GLP-1R inv ag, HEK293 tox)
